Assay results: PubChem BioAssay AID1159580 (chemical genetic matrix, 2015)
Several values for one entry are separate records, joined by “and”; a condition that tells them apart may be missing. Equal values may be shown once. Out of some 5,500 compounds screened, about 2,000 (36%) were called active. About 18% were inconclusive and are not listed. Rule as the data show it: active = normalized growth mostly below about 0.91 (no sharp cut-off); inconclusive = no clear call, values can overlap the other calls; inactive = mostly above about 0.92. The list shows a part of the results.

Assay: chemical genetic growth profiling, strain panel (AID 1159580);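 also: tested at 20 µM; growth read once vehicle control cultures reached saturation at 30 °C; 1 = growth at the plate median or of vehicle wells; lower values mean less growth of the strain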
Settings: S. cerevisiae deletion strains, growth OD

Measured: normalized growth

CC(=O)N(O)CCCCCNC(=O)CCC(=O)N(O)CCCCCNC(=O)CCC(=O)N(O)CCCCCN
active: locus YBR021W, strain FUR4, stronger effect = lower value 0.845
inactive: locus YAL013W, strain DEP1, stronger effect = lower value 0.997 | locus YAL021C, strain ccr4, stronger effect = lower value 0.959 | locus YAL026C, strain drs2, stronger effect = lower value 1 | locus YAL030W, strain snc1, stronger effect = lower value 1 | locus YBL061C, strain skt5, stronger effect = lower value 1 | locus YBR009C, strain hhf1, stronger effect = lower value 1 | locus YBR023C, strain chs3, stronger effect = lower value 1.02 | locus YBR171W, strain sec66, stronger effect = lower value 1.01 | locus YBR229C, strain ROT2, stronger effect = lower value 1.01 | locus YBR231C, strain swc5, stronger effect = lower value 0.967 | locus YBR279W, strain paf1, stronger effect = lower value 0.99 | locus YCL011C, strain gbp2, stronger effect = lower value 1.04 | locus YCL016C, strain dcc1, stronger effect = lower value 1.03 | locus YCL029C, strain bik1, stronger effect = lower value 1.04 | locus YCL069W, strain vba3, stronger effect = lower value 0.994 | locus YCR088W, strain abp1, stronger effect = lower value 1.02 | locus YDL005C, strain med2, stronger effect = lower value 1.01 | locus YDL035C, strain GPR1, stronger effect = lower value 0.987 | locus YDL040C, strain nat1, stronger effect = lower value 1 | locus YDL074C, strain BRE1, stronger effect = lower value 0.907 | locus YDL101C, strain DUN1, stronger effect = lower value 1.01 | locus YDL185W, strain tfp1, stronger effect = lower value 0.967 | locus YDL192W, strain arf1, stronger effect = lower value 1.01 | locus YDR001C, strain nth1, stronger effect = lower value 1.03 | locus YDR069C, strain doa4, stronger effect = lower value 0.978 | locus YDR101C, strain arx1, stronger effect = lower value 1.04 | locus YDR137W, strain rgp1, stronger effect = lower value 1.12 | locus YDR150W, strain NUM1, stronger effect = lower value 1.01 | locus YDR159W, strain sac3, stronger effect = lower value 1.05 | locus YDR162C, strain NBP2, stronger effect = lower value 0.997 | locus YDR195W, strain ref2 1.03 | locus YDR297W, strain sur2, stronger effect = lower value 0.997 | locus YDR318W, strain mcm21, stronger effect = lower value 1.02 | locus YDR334W, strain swr1, stronger effect = lower value 0.998 | locus YDR335W, strain msn5, stronger effect = lower value 0.987 | locus YDR388W, stronger effect = lower value 1.02 | locus YDR392W, strain spt3, stronger effect = lower value 1.2 | locus YDR502C, strain sam2, stronger effect = lower value 1.04 | locus YEL003W, strain gim4, stronger effect = lower value 0.961 | locus YEL037C, strain rad23, stronger effect = lower value 0.997 | locus YEL061C, strain CIN8 (second series), stronger effect = lower value 1.01 | locus YEL061C, strain CIN8, stronger effect = lower value 1.01 | locus YER015W, strain faa2, stronger effect = lower value 0.944 | locus YER016W, strain bim1, stronger effect = lower value 1.01 | locus YER110C, stronger effect = lower value 1.01 | locus YER111C, strain swi4, stronger effect = lower value 0.973 | locus YER155C, strain BEM2 (second series), stronger effect = lower value 1.06 | locus YER155C, strain BEM2, stronger effect = lower value 1.04 | locus YER167W, strain BCK2, stronger effect = lower value 1.05 | locus YFR010W, strain ubp6, stronger effect = lower value 0.986 | locus YGL078C, strain dbp3, stronger effect = lower value 1.07 | locus YGL086W, strain mad1, stronger effect = lower value 1.01 | locus YGL167C, strain pmr1, stronger effect = lower value 0.978 | locus YGL173C, strain kem1, stronger effect = lower value 0.99 | locus YGL227W, strain vid30, stronger effect = lower value 1.02 | locus YGL240W, strain doc1, stronger effect = lower value 1.01 | locus YGL248W, strain PDE1, stronger effect = lower value 0.987 | locus YGL253W, strain hxk2, stronger effect = lower value 0.989 | locus YGR078C, strain PAC10, stronger effect = lower value 0.983 | locus YGR135W, strain pre9, stronger effect = lower value 0.994 | locus YGR252W, strain gcn5, stronger effect = lower value 0.771 | locus YHR013C, strain ard1, stronger effect = lower value 0.984 | locus YHR027C, strain rpn1, stronger effect = lower value 0.94 | locus YHR030C, strain SLT2, stronger effect = lower value 1.02 and 1.05 | locus YHR079C, strain IRE1 (second series), stronger effect = lower value 1.02 | locus YHR079C, strain IRE1, stronger effect = lower value 1.05 | locus YHR094C, strain hxt1, stronger effect = lower value 1.02 | locus YHR129C, strain ARP1, stronger effect = lower value 1.01 | locus YHR142W, strain chs7, stronger effect = lower value 0.981 | locus YHR200W, strain rpn10, stronger effect = lower value 1.03 | locus YIL066C, strain RNR3, stronger effect = lower value 1.01 | locus YIL073C, strain SPO22, stronger effect = lower value 0.95 | locus YIL125W, strain kgd1, stronger effect = lower value 1.04 | locus YIR030C, strain dcg1, stronger effect = lower value 1.03 | locus YJL092W, strain hpr5, stronger effect = lower value 1.03 | locus YJL095W, strain BCK1 (second series), stronger effect = lower value 1.01 | locus YJL095W, strain BCK1, stronger effect = lower value 0.959 and 1.05 | locus YJL115W, strain asf1, stronger effect = lower value 1.01 | locus YJL129C, strain trk1, stronger effect = lower value 1.01 | locus YJL134W, strain LCB3, stronger effect = lower value 1.01 | locus YJL154C, strain vps35, stronger effect = lower value 1.01 | locus YJL164C, strain tpk1, stronger effect = lower value 1.03 | locus YJL166W, strain qcr8, stronger effect = lower value 1.02 | locus YJL168C, strain set2, stronger effect = lower value 1.01 | locus YJL187C, strain SWE1 (second series), stronger effect = lower value 0.975 | locus YJL187C, strain SWE1, stronger effect = lower value 0.987 | locus YJR043C, strain POL32, stronger effect = lower value 1.02
